LMP1 NFkB inh = reduces LMP1-driven NF-kappaB luciferase signal. hit rate 0.69% among 350,000. LMP1-induced NF-kappaB luciferase reporter cells, luminescence. inhibition, % at 12.5 µM; in the data active = inhibition above about 41%; inconclusive = no clear call, values can overlap the other calls;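 also: 0% = neutral control wells and 100% = reference inhibitor control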
Wnt bcat act = activates Wnt/beta-catenin signaling in a reporter cell assay; activator, plate reader; activation, % at 9.35 µM; hit rate 1.2% among 300,000; AID 743398; in the data active = activation above about 30%, passing the limit was not always enough; inconclusive = no clear call, values can overlap the other calls;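 also: 0% = neutral control wells and 100% = positive control wells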
Statin myotox sup = suppressors of simvastatin-induced myotoxicity in C2C12 myotubes | ATP luminescence, 48 h; scaled: DMSO 0, geranylgeraniol control 100 | rescue of ATP level, % at 7.49 µM | hit rate 0.78% among 330,000;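 active = mean ATP rescue above about 67%, or every replicate alone reaching that limit, limit read from the data, passing the limit was not always enough; inconclusive = no clear call, values can overlap the other calls; inactive = mean under the limit and some replicate under it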;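 also: myotubes were challenged with 10 µM simvastatin during compound exposure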
MITF TRPM1 HTS = activators of MITF-driven TRPM1 promoter activity in SK-MEL-5 cells | AID 588334 | SK-MEL-5 TRPM1-promoter luciferase, 24 h; % of positive control, neutral wells = 0 | hit rate 0.75% among 300,000 | activation, % at 12.5 µM;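 active = mean activation of at least 80% with every replicate also reaching 80%; inconclusive = mean reaches 80% but some replicate falls short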;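 also: 0% = neutral control wells and 100% = parthenolide positive control wells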
esBAF inh = inhibitors of esBAF chromatin remodeling in mouse ES cells. Bmi1-luciferase knock-in reporter, 24 h; 100% = twice the neutral-well signal. reporter increase, % at 12.5 µM. hit rate 2% among 350,000. AID 602393; in the data active = activation above about 40%; inconclusive = no clear call, values can overlap the other calls;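 also: 0% = median of the plate's neutral control wells and 100% = double that signal; a rise in the Bmi1 reporter signal indicates esBAF inhibition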
MITF TRPM1 inh = reduces MITF-dependent TRPM1 promoter luciferase signal; hit rate 0.83% among 330,000; SK-MEL-5 TRPM1 promoter luciferase, 24 h; AID 488899; inhibition, % at 12.5 µM;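 active = mean inhibition across replicates of 60% or more, whatever share of single replicates reaches that level; inconclusive = some that reach 60%, reason not given; inactive = mean inhibition across replicates below 60%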
An asterisk follows results filed as active; i = inactive; ? = inconclusive; . = no result given. An excerpt weighted towards active compounds, which were near 4% of everything screened.

SMILES	LMP1 NFkB inh	Wnt bcat act	Statin myotox sup	MITF TRPM1 HTS	esBAF inh	MITF TRPM1 inh
CC1CCN(C(=O)c2nc[nH]c2C(=O)O[C@H](C)c2ccccc2)CC1	-3.7	-0.6	6.0	-11.9	1.0	12.3
COC(=O)CNC(=O)c1ccccc1	3.4	-0.7	7.4	7.5	-0.7	-6.4
CC(C)CCCN1C(Nc2ccccc2)=NC[C@@H]1CC(C)C	-8.4	-3.8	-12.3	25.2	2.9	-20.0
COc1ccccc1Oc1ncnc2c1cnn2-c1ccccc1	-37.6	9.8	3.1	91.1*	73.3*	-93.0
Cc1cc(=O)oc2cc(NC(=O)c3ccc(OC(F)F)cc3)ccc12	-54.3	10.9	-57.0	86.1*	57.0*	-82.7
O=C1CCCCC1Sc1nnc(Nc2ccccc2)s1 (stereo not drawn)	-36.2	9.5	1.6	72.8	71.3*	-71.2
O=C(COC(=O)c1ccc(F)c([N+](=O)[O-])c1)NC(=O)NCc1ccccc1	0.3	0.3	10.6	-68.7	1.2	70.0*
COc1ccc(C2/C(=C(/O)c3ccc(C)cc3)C(=O)C(=O)N2c2ccccn2)cc1 (stereo not drawn)	-9.8	2.4	8.8	12.4	7.3	-9.0
COc1cc(C(=O)Oc2c(OC)cc(C(=S)N3CCOCC3)cc2OC)cc(OC)c1OC	4.5	3.3	3.3	.	-1.9	19.5
CCCn1c(=O)c2c(nc(Br)n2CCC)n(C)c1=O	-7.2	-0.6	.	.	-18.3	-5.0
C[C@H](O)[C@@H]1C(=O)N2CCc3ccc(-c4cccc(F)c4)cc3[C@@H]2C[C@@H]1N(C)C(=O)C(C)(C)C	1.2	-3.3	-18.7	0.7	4.7	-1.1
Oc1ccc(Br)cc1/C=N/N1CCCCC1	-43.2	3.1	.	110.2*	.	-104.4
O=C(COC(=O)CCSc1ccccc1Cl)Nc1ccc(F)cc1F	-4.5	-2.9	.	10.1	.	-8.5
COCCCN(C(=O)c1ccccc1)c1nc(-c2ccc(OC)cc2)cs1	-14.9	-1.9	16.4	.	-2.1	0.5
Cc1cc(CNC(=O)c2ccc3nc(Cc4ccccc4F)oc3c2)nn1C	-33.4	27.3	-3.5	93.7*	68.7*	-98.6
Cc1ccc(C)c(OCC(=O)Nc2nc3ccc([N+](=O)[O-])cc3s2)c1	-8.2	-2.0	.	-12.2	.	15.3
O=C1CN(c2ccccc2)C(=O)N1	-5.4	0.7	.	.	.	2.5
COc1ccccc1[C@]1(C)ON(c2ccccc2C(F)(F)F)C1=O	73.3*	-1.7	9.2	-58.2	-8.4	58.9
CC(=O)c1cccc(NC(=S)NC(=O)C(C)C)c1	2.5	36.5*	0.2	2.0	3.3	-1.8
Oc1ccccc1-c1cc(-c2ccccc2)no1	-65.5	.	93.8*	51.2	36.9	-51.2
COc1ccc(C(=O)Nc2cccc(OC(=O)c3ccc(C)c(C)c3)c2)cc1	-0.3	15.9	.	36.2	21.6	-33.0
N#C/C(=C\c1ccc(O)c([N+](=O)[O-])c1)C(=O)NCc1ccccc1	8.5	47.3*	12.2	-9.9	-10.3	11.7
Cc1ccc2c(c1)/C(=C/c1ccccc1)C(=O)N2	-2.0	2.6	16.1	-3.6	-0.2	3.7
Cc1ccc(CNC(=O)CSc2ccc(-c3cccs3)nn2)cc1	-6.1	0.4	.	8.9	.	-11.8
Cc1noc(C)c1C(=O)Nc1nc(-c2cccs2)cs1	26.8	30.2*	-10.8	41.9	?	-39.6
SMILES	LMP1 NFkB inh	Wnt bcat act	Statin myotox sup	MITF TRPM1 HTS	esBAF inh	MITF TRPM1 inh
O=C1CC(N2CCN(C/C=C/c3ccccc3)CC2)C(=O)N1Cc1ccc(N2CCCC2=O)cc1 (stereo not drawn)	8.4	-2.7	99.9*	-22.7	-1.2	26.3
O=C(CN1C(=O)NC(CCc2ccccc2)C1=O)Nc1ccc(F)c(F)c1F (stereo not drawn)	-4.2	-2.5	1.0	-5.2	-10.0	7.4
COc1ccc(C2NC(=S)NC3=C2CCc2cc(OC)ccc23)cc1 (stereo not drawn)	-3.5	.	89.9*	1.4	-2.4	4.8
COCCn1c(SCC(=O)Nc2ccc3c(c2)OCCO3)nc2c(c1=O)SC(C)C2 (stereo not drawn)	-40.1	17.2	1.9	13.9	47.0*	-13.1
c1cnc2c(OCc3cn4cccnc4n3)cccc2c1	0.6	-0.1	.	1.9	12.1	-2.1
CCc1ccc(C(=O)NC2CCCCC2)s1	-13.4	.	-8.2	96.4*	30.8	-98.0
OCC1CCCN(C(=S)Nc2ccc(OC(F)F)cc2)C1 (stereo not drawn)	-9.1	4.5	.	14.1	.	-8.1
CC(=O)Nc1ccccc1NC(=O)C/C(C)=N/NC(=O)C1CCCCC1	1.1	0.6	11.3	-0.5	-2.2	0.5
CCOC(=O)c1csc(NC(=O)c2ccccc2)n1	-27.4	?	11.2	.	50.1*	.
C/C(NC(=O)c1ccccc1)=C1/C(=O)CC2C1C2(C)C (stereo not drawn)	-45.0	0.0	0.3	?	52.0*	i
C=CCn1c(-c2ccc(OC)cc2)nc2nc3ccccc3nc21	-7.2	3.9	.	.	.	-8.8
O=C(N/N=C/c1ccc(N2CCOCC2)cc1)c1cccs1	-32.1	55.6*	4.0	43.0	8.1	-43.9
COc1ccc(CNC(=O)C2CCCN(Cc3nc(-c4cccc(C)c4)oc3C)C2)cc1 (stereo not drawn)	20.1	-1.8	-2.0	-10.6	-4.9	19.6
CCCS(=O)(=O)NC(=O)C1(C)CCN(C(=O)c2cc(C)nn2C(C)(C)C)C1 (stereo not drawn)	.	-1.0	2.5	.	1.0	.
COc1ccc(-c2cc3nc(C)cc(C)n3n2)cc1	-17.9	-4.6	-3.8	52.9	11.7	-56.1
COc1ccc2c(=O)c(C(=O)NCCc3ccccc3)c[nH]c2c1	-20.9	23.5	-7.3	59.8	55.0*	-62.4
COc1ccc(CC(NC(C)=O)C(=O)NC2CCN(C(=O)c3cccc(Cl)c3)CC2)cc1OC (stereo not drawn)	-0.7	-0.7	11.4	4.7	-1.6	-5.2
Cc1nc2cc(NC(=O)c3ccc(S(=O)(=O)N(C)c4ccccc4)cc3)ccc2o1	-20.7	1.4	-13.2	10.1	83.4*	-14.5
CC(C)(CO)NS(=O)(=O)c1ccc2c(c1)C(=O)c1cc(S(=O)(=O)NC(C)(C)CO)ccc1-2	-4.0	2.3	.	2.2	.	-1.7
Cc1ccc(C2(c3ccc(C)cc3)CC2C(=O)Nc2ccc([N+](=O)[O-])cc2O)cc1 (stereo not drawn)	38.3	.	-298.2	-76.4	-32.0	74.0*
O=C(N/N=C\C=C\c1ccc([N+](=O)[O-])o1)c1cccs1	-67.4	9.3	29.1	-81.2	-0.9	82.6*
COC(=O)[C@H](Cc1ccccc1)NC(=O)NCc1ccccc1	-2.8	-1.5	1.3	.	-6.5	13.7
COc1ccccc1-c1ccc([C@H]2[C@@H](CO)N3CCCCN(S(=O)(=O)c4cn(C)cn4)C[C@H]23)cc1	.	.	-12.6	.	-0.9	.
C[C@@H]1Cc2c(O)c(O)cc(O)c2C(=O)O1	-3.4	.	7.4	1.4	-0.4	-3.0
COc1ccc(NC(=O)c2cccc(NC(=O)c3ccccc3)c2)cc1	-24.7	2.0	1.3	.	40.9*	-43.1
C/C(=N/N=C(/C)c1cccs1)c1cccs1	-34.4	15.1	2.4	.	47.6*	-56.1
CCOC(=O)c1sc2nc3n(c(=O)c2c1C)CCCCC3	-31.4	.	-6.8	?	68.1*	-89.8
COc1cccc(NC(=O)N2CCc3nc(Nc4ccc(C(C)C)cc4)ncc3C2)c1	.	-8.2	5.7	.	70.3*	.

Compound activity as filed in PubChem.
